Test results reported in the supplement of paper PMC6555819.

Legend:
Assay in all cases: PBM binding z-score (relative to random genomic background probes); higher = stronger binding; sequences stand for … in GC…GCGATTGACAGCGTAGAATGAAGG
[1] = test system: FXR:RXRa (NR concentration 270 nM, RXRa partner concentration 90 nM)
Method in brief: (§1)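 Binding z-scores were set against random background probes. The data came from custom Agilent 4×180K protein-binding microarrays carrying double-stranded probes with 34-nt variable regions, incubated 1 h with ligand-free nuclear receptor dimers. Partner-specific antibodies detected binding, and scanned fluorescence was regression-normalized.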

[2] = test system: LXRa:RXRa (NR concentration 270 nM, RXRa partner concentration 90 nM)
Method in brief: as §1

[3] = test system: LXRa homodimer (NR concentration 270 nM)
Method in brief: as §1

[4] = test system: LXRb:RXRa (NR concentration 270 nM, RXRa partner concentration 90 nM)
Method in brief: as §1

[5] = test system: LXRb homodimer (NR concentration 270 nM)
Method in brief: as §1

[6] = test system: PPARa:RXRa (NR concentration 270 nM, RXRa partner concentration 90 nM)
Method in brief: as §1

[7] = test system: PPARg:RXRa (NR concentration 180 nM, RXRa partner concentration 90 nM)
Method in brief: as §1

[8] = test system: PPARg:RXRa 270nM:90nM, anti-RXR (NR concentration 270 nM, RXRa partner concentration 90 nM)
Method in brief: as §1

[9] = test system: PPARg:RXRa 30nM:10nM, anti-RXR (NR concentration 30 nM, RXRa partner concentration 10 nM)
Method in brief: as §1

[10] = test system: PPARg:RXRa 90nM:30nM, anti-RXR (NR concentration 90 nM, RXRa partner concentration 30 nM)
Method in brief: as §1

Sequence | PBM binding z-score [1] | PBM binding z-score [2] | PBM binding z-score [3] | PBM binding z-score [4] | PBM binding z-score [5] | PBM binding z-score [6] | PBM binding z-score [7] | PBM binding z-score [8] | PBM binding z-score [9] | PBM binding z-score [10]
TCGAGTAGGTTACCAATGGGTCATTCAGCTTTCT | 1.16 | 3.38 | 0.134 | 2.15 | -0.601 | 2.66 | 0.754 | 1.91 | 1.5 | 1.72
TCTGCTAGTTCAGTTGGTCAGCTAACGAGCTGCC | -0.661 | -0.0879 | -0.708 | -0.52 | 0.193 | 0.1 | -1.03 | 0.545 | 1.27 | 0.794
CGTCCAAGGTCAATGCTAGGTCAGTGACAGCATT | 6.74 | 5.78 | 2.73 | 4.19 | 1.14 | 5.31 | 4.11 | 4.64 | 1.38 | 3.44
CCTAGTTGGTCAGGAGGTCACGCACCGGATATGA | 4.29 | 4.22 | 2.24 | 3.81 | 0.661 | 4.65 | 4.41 | 4.64 | 2.02 | 3.5
GCTAGCAGGCCATTTGGGTCATTCAATGACGGGC | 0.317 | 0.0338 | -0.598 | 0.324 | -1.08 | 1.47 | 0.533 | 0.233 | -0.872 | -0.17
CCGACTGGGGCAGAAAGGTTACTATACCATCCGG | -0.369 | -0.0108 | -0.29 | 0.722 | -1.04 | 1.5 | 1.63 | 2.14 | 0.485 | 1.52
TCTAGCAGGCCAGAGCGTCACTCAAGAGGTACGG | -0.546 | -0.726 | -0.841 | -1.08 | -1.75 | -0.0685 | 0.266 | 0.612 | 1.11 | 0.674
CGAACTAGGTCATCCAGGACAGTGACTACATTGA | 4.72 | 2.67 | 0.428 | 1.91 | -0.136 | 4.84 | 7.74 | 6.43 | 3.94 | 6.21
TGTCGGAGGACACGAAAGGTCAGAGCTCGACATC | 3.25 | 3.96 | 2.69 | 3.16 | 0.015 | 3.69 | 1.62 | 2.54 | 0.799 | 1.53
CCTTACGGGTCACGAGGTTCTAGCACGACGAGCG | 6.53 | 4.22 | -0.19 | 3.53 | 0.0881 | 5.66 | 6.59 | 6.31 | 3.2 | 5.36
ATCTCCAGGTAACCAAGTTCAGTGAATGCCGAAC | 0.454 | 0.776 | 1.02 | 0.753 | 0.946 | 0.696 | 0.227 | 0.427 | 0.0617 | 0.231
TCCTATAGGTAAATGCTAGGTGAAAGTCCGATCT | 0.02 | 0.489 | -0.157 | 0.379 | -0.293 | 1.16 | 0.318 | 1.7 | 2.99 | 2.19
CAGCCTAGGTCAGGGCCATTATAGGAGGAACGTT | 1.65 | 1.08 | -0.000598 | 0.902 | -0.851 | 2.17 | 1.2 | 1.24 | -0.158 | 0.533
CCGACTGGGGCATAAGGTTACCCTAAGCCAGCCC | 0.368 | 0.99 | -0.135 | 0.439 | -1.18 | 1.6 | 1.95 | 3.02 | 0.838 | 2.09
ATCTGTAGGTAAAGATAGTTCAGTGAATGCAAAT | 0.274 | 4.33 | 0.422 | 0.986 | 0.477 | 0.733 | 0.782 | 0.571 | 0.256 | 0.391
TCATATAGGTAATACAGGTGAAAGACGGCATCTA | 1.16 | 1.28 | 0.842 | 0.947 | 0.0154 | 1.94 | 1.92 | 2.73 | 4.26 | 3.41
ATCTCTAGGTAACCAAGTTGAGTGAATGCCGAAC | 0.189 | 0.0773 | 0.252 | 0.0776 | 0.391 | 0.54 | 0.337 | 0.316 | -0.0449 | 0.238
GCGACTGGGGCACCAGCAGGTTACCATAACTTAA | -0.545 | -0.382 | -0.495 | 0.0821 | -1.41 | 1.05 | 1.55 | 1.44 | -0.582 | 0.564
AATACAGGATCATCGTAGGCCAGAGTACGCACAG | -0.0228 | 0.0727 | 0.0212 | 0.0447 | 0.414 | -0.0183 | 0.976 | 0.159 | 0.238 | 0.209
TCTTGTACATCAACAGGAGGTTAAGAAAGATCGA | 0.517 | 1.37 | 0.452 | 1.13 | 0.442 | 1.16 | 0.195 | 1.36 | 3.01 | 1.9
CAAACTCGGTCAAAGGTCAAAGTCGAGCCAACCA | 7.73 | 6.98 | 6.36 | 6.72 | 3.13 | 7.67 | 12.9 | 10.9 | 11.8 | 12.5
TCGAGTAGTTTACCAATGGGGCATTCAGCTTTCT | -0.0204 | -0.0341 | -0.552 | 0.423 | -0.375 | -0.115 | -0.798 | 0.325 | 0.821 | 0.499
TCTACTAGGTCAGTTGGTCAGCTAACGAGCTGCC | 1.67 | 1.12 | -0.0574 | 0.857 | 1.06 | 2.61 | 4.64 | 4.2 | 3.87 | 4.08
ATCTCAAGGTAACAAGTTCAGTGAAAGAGAGGAC | 1.2 | 1.29 | 0.665 | 0.971 | 0.9 | 1.4 | 0.619 | 1.08 | 0.731 | 1.03

Sequence | PBM binding z-score [1] | PBM binding z-score [2] | PBM binding z-score [3] | PBM binding z-score [4] | PBM binding z-score [5] | PBM binding z-score [6] | PBM binding z-score [7] | PBM binding z-score [8] | PBM binding z-score [9] | PBM binding z-score [10]
CAAACTAGGACACCGGAAGGTCAAAGTCCGCATG | 3.19 | 3.23 | 3.38 | 3.19 | 0.695 | 4.46 | 4.72 | 4.54 | 1.9 | 3.7
CCGACTGGGGCATAAGGTGACCATAAGCCAGCCC | -0.111 | -0.426 | -0.561 | -0.432 | -1.62 | 1.3 | 2.04 | 2.92 | 0.757 | 2.38
GCATATAGGTAATACAACGTGAAAGTCCGATTGT | -0.622 | -0.502 | -0.205 | -0.638 | -0.368 | 0.333 | 1.02 | 0.49 | 0.28 | 0.431
CTCGAAAGGTCGTGCTCAGGTCAGTATACCAAAC | 5.86 | 5.15 | 1.44 | 4.15 | 0.558 | 5.2 | 3.19 | 4.09 | 1.06 | 2.7
CCTAGTTGGTCAGGAGGTCACTCACCGGATATGA | 3.08 | 2.85 | 1.57 | 2.79 | 0.66 | 3.54 | 2.76 | 3.43 | 1.11 | 2.75
TCTTGTAGATCAATGGAGGTTAAGAAAGTGCGCT | 0.901 | 2.8 | 0.173 | 1.3 | -0.0128 | 1.52 | -0.31 | 1.5 | 2.83 | 2.18
CCTATTAGTTGACCATAAGGGCAACCTAAGCTCG | 1.15 | 0.43 | 0.487 | 0.701 | 0.685 | 0.846 | 0.521 | 0.842 | 0.125 | 0.491
CGTCCAAGGTCGATGCTAGGTCAGTGAAAGCATT | 1.61 | 1.91 | -0.14 | 1.33 | -0.866 | 1.81 | -0.125 | 0.529 | -0.65 | -0.0604
TCTTGTAGATCAACAGAAGGTTAAGAAAGATCGA | 0.396 | 1.11 | 0.0845 | 0.953 | -0.0831 | 1.27 | 0.104 | 1.35 | 2.82 | 2.04
TTAATGAGGTTATAAGATCAGGGAACGTTGCAAA | 1.87 | 1.75 | 0.416 | 1.58 | 0.291 | 3.04 | 1.96 | 2.7 | 1.97 | 2.32
ATACCAAGGTGATCGTGAGATCGTTGATACTAAC | 0.2 | 0.163 | 0.16 | 0.121 | -0.2 | 0.129 | 0.447 | 0.161 | -0.226 | -0.234
AGAATGATGTTATTAAGATCAGGGAATTGCGGTC | -0.0815 | -0.447 | 6.67e-05 | -0.339 | -0.205 | 0.0831 | 0.179 | -0.306 | -0.179 | -0.208
TCTGCTAGGTCAACGATGTTCAGCTAATCTGCTA | 3 | 2.22 | -0.237 | 1.39 | -0.31 | 3.1 | 2.54 | 3.01 | 2.01 | 2.42
CCGACTCGGGCAAGGTTACCATAACGCACAGCCA | -0.303 | 0.69 | -0.249 | 0.349 | -1.13 | 0.95 | 1.01 | 0.916 | -0.148 | -7.81e-07
CCGACTGCGGCAGAAAGGTTACCATACCATCCGG | 0.417 | 0.665 | -0.0134 | 1.08 | -0.692 | 1.85 | 1.33 | 2.53 | 0.645 | 2.19
GCGACTGGGGCATTAGCAGGTTACCATAACTTAA | -0.284 | 0.0464 | 0.0141 | 0.936 | -0.458 | 0.973 | 0.712 | 0.609 | -0.0543 | 0.0308
CCTTACGGGTCACTGACATGTTATAGCATTTGGA | 5.55 | 3.84 | 0.306 | 3.54 | 0.233 | 5.2 | 4.42 | 4.66 | 2.21 | 3.45
CAAACTAGGTCAACGTCAAAGTCGGTTTGTGCCA | 3.78 | 2.64 | 0.425 | 1.92 | 0.247 | 5.24 | 8.49 | 6.68 | 4.95 | 6.72
TCTCGGAGGACACGAGGGTCAGAGCTTTCCAGAG | 0.856 | 0.365 | -0.438 | 0.47 | -1.32 | 1.46 | 0.145 | 1.07 | 1.75 | 1.17
CGCGAAAGGTCGGTTGAGGTGAGTATACGGATAA | 2.66 | 1.81 | -0.0594 | 1.38 | -0.0248 | 2.75 | 0.872 | 1.45 | 0.235 | 0.88
AGTCAAAGTTAACTAGGTAACGTAAGATTCAGCT | -0.192 | 0.0304 | -0.49 | -0.0459 | -0.318 | 2.16 | 2.33 | 2.5 | 0.593 | 1.89
GCTATTGGTTGAAAGGGCAACCGAATGATTCTCG | 0.353 | 0.664 | -0.156 | 0.954 | -0.225 | 2.36 | 2.29 | 4.34 | 1.94 | 4.37
CCGACTGGGGCAGGAAGGTTACCATACCATCCGG | -0.0935 | -0.228 | -0.392 | -0.202 | -0.995 | 0.76 | 0.782 | 0.189 | -0.465 | -0.0165
CGTCCAAGGTCTATGCTAGGTCAGTGAAAGCATT | 0.1 | 5.48 | 0.995 | 2.27 | -0.26 | 0.535 | -0.39 | -0.288 | -0.641 | -0.388
